Laboratory results taken from PubChem BioAssay.
Values joined by “and” are separate entries in the source; they are usually repeats but may differ in a detail not shown here. Identical values can stand only once. Active and inactive are the calls of the source.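 The calls were made as follows: active = fluorescence ratio normalized to control raised more than 50% in primary screen plus both repeat runs; inactive = the rest.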

These molecules were tested on TRPC4 beta (transient receptor potential cation channel C4), mouse (assay: activators of mouse TRPC4 channel, confirmation, cell-based, Fluo4 calcium, HEK293 TRPC4beta/mu-opioid, duplicates, 10 µM (AID 2426;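 as to activation: percent rise of integrated ratio over buffer wells lacking compound which define 0%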)). Conditions: Fluo4 calcium fluorescence, at 10 µM; active compounds read high.

activation, active:
COc1ccc(C(CNC(=O)COc2ccccc2OC)N(C)C)cc1OC (centres undefined) 133%
COc1ccc(C(CNC(=O)CCOc2ccccc2)N(C)C)cc1 (centres undefined) 145%
CN(C)C(CNc1ccc(C(F)(F)F)cn1)c1ccccc1 (centres undefined) 135%
Fc1ccc(-n2cc(CNCCc3cccnc3)c(-c3ccccc3Cl)n2)cc1 153%
CCOC(=O)c1ccc(NC(=O)NCCc2cnc[nH]2)cc1 147%
CN1CCN(C(=O)c2cccn(Cc3c(Cl)cccc3Cl)c2=O)CC1 147%
Cc1sc2ncnc(NCC(c3ccccc3)N(C)C)c2c1C (centres undefined) 245%
O=C(O)C1C2C=CC(C2)C1C(=O)N1CCN(C/C=C/c2ccccc2)CC1 (centres undefined) 71%
O=C(Nc1ccncc1)c1ccc(Cl)c(S(=O)(=O)N2CCc3ccccc32)c1 108%
CC(=O)OCC[N+](C)(C)C 128% and 146%
COc1ccc(CCN(C)C(=O)C2CCCN(C3CCN(Cc4ccccc4)CC3)C2)cc1OC (centres undefined) 143%
Cc1cc(C)cc(NC(=S)N2CCN(c3ncc(C(F)(F)F)cc3Cl)CC2)c1 105%
COc1ccc(C(CNC(=O)Cc2ccc(-c3ccccc3)cc2)N(C)C)cc1 (centres undefined) 192%
O=c1c(Cc2ccccc2)c(O)ccn1CCc1cnc[nH]1 134%
NCCCNC(=O)c1cc2ccccc2[nH]1 220%
COc1ccc(-n2c3c(cc(C(=O)NNc4ccccc4)c2=O)C(=O)CC(C)(C)C3)cc1 104%
O=C1/C(=C\c2cc([N+](=O)[O-])ccc2O)SC(=S)N1Cc1ccc(Cl)cc1 147%
Cc1ccc(C(=O)NNC(=S)NC(=O)COc2ccccc2)cc1 171%
CCCCCc1c(O)nc(SCCN(C)C)[nH]c1=O 63%
CC1CC(C)CN(CCCNS(=O)(=O)c2cc(Br)cc3c2N(C(=O)C2CC2)CC3)C1 (centres undefined) 139%
Cc1ccccc1C(=O)NNC(=S)NC(=O)COc1ccccc1 180%
CCCn1ncc(CN2CCC(n3nccc3NC(=O)CCc3ccccc3)CC2)c1C 132%
Cc1sc2ncnc(NCC(c3ccco3)N(C)C)c2c1C (centres undefined) 202%
CCCN(CCC)CCNC(=O)CCC(=O)Nc1ccc2nc(N3CCOCC3)cc(C)c2c1 99%
CCN1CCN(c2c(Cl)cccc2NC(=O)c2ccc([N+](=O)[O-])cc2)CC1 80%
CN1CCN(c2ccc(NC(=O)c3ccc(-c4cccc([N+](=O)[O-])c4)o3)cc2)CC1 87%
CN(C)C(CNC(=O)NC1CCCCC1)c1cccnc1 (centres undefined) 79%

outcome, inactive:
CCCCN(CC)CCNC(=O)c1cc2c(-c3ccc(Cl)cc3)nn(C)c2s1
COc1ccc(C(=O)NNC(=S)NC(=O)c2cccs2)cc1
CCC(=O)NC(C)C(c1cccs1)N1CCN(c2ccccc2)CC1 (centres undefined)
Cn1c2ccccc2c(=O)c2c(=O)n(C3CCCCC3)c(-c3ccco3)nc21
O=C(c1sc2ccccc2c1Cl)N(Cc1ccccc1)C1CCS(=O)(=O)C1 (centres undefined)
CN(C)C(CNC(=S)Nc1ccc(Cl)cc1)c1cccnc1 (centres undefined)
CN1C2C=C(N(CCc3ccccc3)C(=O)c3ccc(Cl)cc3)CC1CC2 (centres undefined)
CCOC(=O)C1(CC2CCCCO2)CCN(Cc2cc(F)ccc2-n2cccn2)CC1 (centres undefined)
Cc1ccc(NC(=O)CCN2CCC(Cc3ccccc3)CC2)cc1
OCCC1CN(Cc2ccccc2-c2ccco2)CCN1Cc1ccccc1 (centres undefined)
O=C1S/C(=C\c2ccc(N3CCOCC3)o2)C(=O)N1Cc1c(F)cccc1Cl
COCCCn1c(N)c(-c2nc3ccccc3n2C)c2nc3ccccc3nc21
